Experimental data from PubChem BioAssay (NCATS).
Results filed as inconclusive are left out. The source made the active and inactive calls. Unless noted, calls come from the whole dose curve; as a rule, active = well fitted curve in the direction sought with a large enough effect; inconclusive = small, poorly fitted or top-dose-only effect, or another doubt; inactive = no such curve, though single readings can be large; an effect the other way counts as inactive or inconclusive.

Key:
[1] = target: Cytochrome P450 1A2 (Homo sapiens) (UniProt P05177); assay: p450-cyp1a2 (AID 410; calls by dose curve; note: potency is the fitted concentration of half-maximal effect)
Cytochrome P450 1A2 (Homo sapiens), sequence (P05177 whole entry, looked up): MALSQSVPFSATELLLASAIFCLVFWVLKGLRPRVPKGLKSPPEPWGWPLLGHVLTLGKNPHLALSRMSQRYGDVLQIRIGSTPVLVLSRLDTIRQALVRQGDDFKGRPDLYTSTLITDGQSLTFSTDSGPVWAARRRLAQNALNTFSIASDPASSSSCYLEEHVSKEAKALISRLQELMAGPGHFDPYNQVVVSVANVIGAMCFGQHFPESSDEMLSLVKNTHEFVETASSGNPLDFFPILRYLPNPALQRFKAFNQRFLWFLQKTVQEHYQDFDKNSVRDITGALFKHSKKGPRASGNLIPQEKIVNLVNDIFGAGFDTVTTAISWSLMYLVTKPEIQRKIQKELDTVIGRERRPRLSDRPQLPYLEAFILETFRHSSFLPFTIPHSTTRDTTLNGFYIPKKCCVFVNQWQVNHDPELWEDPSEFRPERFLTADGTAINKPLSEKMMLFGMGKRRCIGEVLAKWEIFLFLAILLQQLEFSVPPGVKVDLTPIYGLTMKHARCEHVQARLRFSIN
Outline: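 Luminescent readout of luciferin formed from Luciferin-ME by human CYP1A2; data normalized against complete inhibition by 57 uM furafylline. Enzyme 20nM, substrate 100uM at Km, 100mM KPO4 buffer, 60 min reaction at room temperature.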

[2] = target: Cytochrome P450 2D6 (Homo sapiens) (UniProt P10635); assay: qHTS Assay for Inhibitors and Substrates of Cytochrome P450 2D6 (AID 891); note: potency is the fitted concentration of half-maximal effect; nearly all actives have a fitted effect of over 60% in size
Cytochrome P450 2D6 (Homo sapiens), sequence (P10635 whole entry, looked up): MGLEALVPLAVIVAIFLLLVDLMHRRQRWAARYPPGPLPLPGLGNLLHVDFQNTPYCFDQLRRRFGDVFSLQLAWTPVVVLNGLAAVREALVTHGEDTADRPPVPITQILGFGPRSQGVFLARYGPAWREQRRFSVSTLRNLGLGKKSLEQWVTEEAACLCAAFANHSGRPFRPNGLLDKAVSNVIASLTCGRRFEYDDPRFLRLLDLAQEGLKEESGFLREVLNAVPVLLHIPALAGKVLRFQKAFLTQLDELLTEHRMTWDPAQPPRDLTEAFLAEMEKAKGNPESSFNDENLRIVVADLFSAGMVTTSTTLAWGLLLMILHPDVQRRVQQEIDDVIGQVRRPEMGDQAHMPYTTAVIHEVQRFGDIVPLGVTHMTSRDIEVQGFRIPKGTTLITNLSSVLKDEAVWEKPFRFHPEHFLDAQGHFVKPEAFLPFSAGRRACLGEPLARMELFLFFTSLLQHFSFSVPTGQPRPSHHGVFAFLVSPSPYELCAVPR
Outline: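 Human CYP2D6 (5 nM) with 30 uM Luciferin-ME EGE (at Km) in 100 mM KPO4, compound preincubated 10 min, then NADPH regeneration system for 60 min at room temperature. Luciferin read by luminescence; normalized to 1.43 uM quinidine.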

[3] = target: Cytochrome P450 3A4 (Homo sapiens) (UniProt P08684); assay: qHTS Assay for Inhibitors and Substrates of Cytochrome P450 3A4 (AID 884); note: potency is the fitted concentration of half-maximal effect; nearly all actives have a fitted effect of over 50% in size
Cytochrome P450 3A4 (Homo sapiens), sequence (P08684 whole entry, looked up): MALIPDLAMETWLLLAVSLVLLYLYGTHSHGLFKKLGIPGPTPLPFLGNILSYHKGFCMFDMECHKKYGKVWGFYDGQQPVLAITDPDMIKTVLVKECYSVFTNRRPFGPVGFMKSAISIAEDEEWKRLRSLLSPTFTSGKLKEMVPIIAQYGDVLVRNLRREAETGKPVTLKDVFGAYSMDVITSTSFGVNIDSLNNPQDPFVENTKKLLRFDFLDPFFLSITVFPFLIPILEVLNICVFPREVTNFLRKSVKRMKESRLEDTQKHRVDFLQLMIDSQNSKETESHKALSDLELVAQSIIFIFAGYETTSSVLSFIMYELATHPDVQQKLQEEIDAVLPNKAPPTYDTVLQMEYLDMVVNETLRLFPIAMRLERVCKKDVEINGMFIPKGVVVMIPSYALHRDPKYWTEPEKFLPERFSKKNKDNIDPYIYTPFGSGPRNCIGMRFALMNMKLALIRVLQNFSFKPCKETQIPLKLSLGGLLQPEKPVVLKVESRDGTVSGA
Outline: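 20 nM human CYP3A4 with 25 uM Luciferin-PPXE (at KM) in 200 mM KPO4, preincubated 10 min with compound; NADPH regeneration started a 60 min RT reaction. Luciferin detected by luminescence, normalized to 57 uM ketoconazole as full inhibition.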

[4] = target: Cytochrome P450 3A4 (Homo sapiens) (UniProt P08684); assay: qHTS Assay for Activators of Cytochrome P450 3A4 (AID 885); note: nearly all actives have a fitted effect of over 65% in size
Outline: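 Signal was normalized against complete inhibition by 57 uM ketoconazole. The reaction used 20nM CYP3A4 with 25uM Luciferin-PPXE, 10-min compound preincubation and a 60-min NADPH-supported step at RT.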

[5] = Confirmation and Secondary Assay for Modulators of Hemoglobin Beta Chain Splicing at IVS2 654 locus (AID 910);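 note: per-well total GFP intensity by laser scanning cytometry after 2-day treatment; % of control where 0% means no effect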
Outline: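 HeLa cells stably carrying EGFP interrupted by mutant beta-globin IVS2-654 intron (CMV-driven) were treated with compound for 2 days at 37C; corrected splicing was scored as total peak GFP intensity per well (488 nm excitation, 500-520 nm emission).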

[6] = S16 Schwann cell viability assay (CellTiter-Glo assay) (AID 624031);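 note: cellular ATP luminescence as a viability measure; plate controls were DMSO-treated cells for no effect and cell-free wells for full effect; nearly all actives have a fitted effect of over 70% in size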
Outline: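 Native S16 rat Schwann cells in DMEM/10% FBS without phenol red were incubated overnight, then exposed to compounds for 24 h at 37 °C/5% CO2. Viability was read as ATP luminescence (CellTiter-Glo), normalized to no-cell wells and DMSO (0%).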

[7] = S16 Schwann cell PMP22 intronic element beta-lactamase assay (AID 624044; calls by dose curve;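 note: 0% = DMSO and -100% = potassium clavulanate positive control; nearly all actives have a fitted effect of over 15% in size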)
Outline: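 Rat S16 Schwann cells with beta-Lac driven by a PMP22 intronic element, compound-treated 24 h at 37 °C. LiveBLAzer FRET B/G read: 460 nm normalized to potassium clavulanate vs DMSO; 535 nm FRET as viability; concentration-effect curves classified.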

7G8 = assay: qHTS profiling for inhibitors of Plasmodium falciparum proliferation (AID 504749); note: nearly all actives have a fitted effect of over 60% in size; note: potency is the fitted concentration of half-maximal effect; settings: P. falciparum in erythrocytes, SYBR Green DNA, 72 h; series mostly up to 12.8 µM
Outline: (§1)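 Parasite proliferation within erythrocytes, 72 h exposure. Endpoint: SYBR Green I fluorescence after overnight lysis at room temperature. Controls: 0.29 uM artemisinin, DMSO.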

CP203 = assay: as above; settings: P. falciparum in erythrocytes, SYBR Green DNA, 72 h; series mostly up to 12.8 µM
Outline: as §1

CP260 = assay: as above; settings: P. falciparum in erythrocytes, SYBR Green DNA, 72 h; series mostly up to 12.8 µM
Outline: as §1

CP335 = assay: as above; settings: P. falciparum in erythrocytes, SYBR Green DNA, 72 h; series mostly up to 12.8 µM
Outline: as §1

DFO2036 = assay: as above; settings: P. falciparum in erythrocytes, SYBR Green DNA, 72 h; series mostly up to 12.8 µM
Outline: as §1

GB4 = assay: as above; settings: P. falciparum in erythrocytes, SYBR Green DNA, 72 h; series mostly up to 12.8 µM
Outline: as §1

ICS = assay: as above; settings: P. falciparum in erythrocytes, SYBR Green DNA, 72 h; series mostly up to 12.8 µM
Outline: as §1

P94_40 = assay: as above; settings: P. falciparum in erythrocytes, SYBR Green DNA, 72 h; series mostly up to 12.8 µM
Outline: as §1

PC26 = assay: as above; settings: P. falciparum in erythrocytes, SYBR Green DNA, 72 h; series mostly up to 12.8 µM
Outline: as §1

TAB109 = assay: as above; settings: P. falciparum in erythrocytes, SYBR Green DNA, 72 h; series mostly up to 12.8 µM
Outline: as §1

CP215 = assay: as above; settings: P. falciparum in erythrocytes, SYBR Green DNA, 72 h; series mostly up to 12.8 µM
Outline: as §1

W2 = assay: as above; settings: P. falciparum in erythrocytes, SYBR Green DNA, 72 h; series mostly up to 12.8 µM
Outline: as §1

[8] = qHTS Assay for Identification of Small Molecule Agonists for Hypoxia Response Element Signaling Pathway (AID 914; active = well fitted activation curve with a large enough effect in the signal ratio, with a control signal flat, not every such curve was filed as active; the % refers to the signal ratio; note: % of control where 0% means no effect); settings: ME-180 HRE-bla reporter, beta-lactamase ratio, CoCl2, 17 h; activation: active compounds read high
Outline: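 ME-180 cells carrying an HRE-driven beta-lactamase reporter were treated with compounds in a titration series plus an EC50 level of CoCl2 for 17 h at 37 degrees Celsius; CCF4 readout as the 460nm/530nm ratio gave AC50 values.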

CN1CCCN([C@@H](c2ccccc2)c2ccc(Cl)cc2)CC1
inactive: Potency [1]
active: Potency [2] 251 nM

CC(=O)N(C[C@@H](O)CO)c1c(I)c(C(=O)NC[C@@H](O)CO)c(I)c(C(=O)NC[C@@H](O)CO)c1I
inactive: Potency [1]

N#Cc1cccc(-c2cncnc2-n2ccnc2)c1
inactive: Potency [4] | Potency [5]
active: Potency [1] 15800 nM | Potency [3] 2510 nM

CS(=O)(=O)Nc1cccc(-c2nc(Nc3ccc(F)cc3)c3ccccc3n2)c1
active: Potency [1] 794 nM | Potency [3] 6310 nM
inactive: Potency [4] | Potency [5]

C1CCN2C[C@@H]3C[C@@H](CN4CCCC[C@H]34)[C@H]2C1
inactive: outcome [6] | Potency [7] | Potency (7G8) | Potency (CP203) | Potency (CP260) | Potency (CP335) | Potency (DFO2036) | Potency (GB4) | Potency (ICS) | Potency (P94_40) | Potency (PC26) | Potency (TAB109)

C=CC1=C(C(=O)O)N2C(=O)[C@@H](NC(=O)/C(=N\OCC(=O)O)c3csc(N)n3)[C@@H]2SC1
inactive: Potency [1] | outcome [6] | Potency [7] | Potency (7G8) | Potency (CP203) | Potency (CP215) | Potency (CP260) | Potency (CP335) | Potency (DFO2036) | Potency (GB4) | Potency (ICS) | Potency (P94_40) | Potency (PC26) | Potency (TAB109) | Potency (W2)

CCOC(=O)C1=C(C)NC(C)=C(C(=O)OC)[C@@H]1c1cccc([N+](=O)[O-])c1
active: Potency [1] 15800 nM
inactive: Potency [4]

C[C@@H]1[C@H]2CC[C@@H]3[C@@H]4CC=C5C[C@@H](N(C)C)CC[C@]5(C)[C@@H]4CC[C@@]32CN1C
inactive: Potency [1] | activation [8] 23.8%

C[C@@H]1O[C@H](O[C@@H]2\C=C/C=C\C=C/C=C\C[C@H](C)OC(=O)/C=C\[C@H]3O[C@@H]3C[C@H](O)C[C@]3(O)C[C@@H](O)[C@@H](C(=O)O)[C@H](C2)O3)[C@@H](O)[C@H](N)[C@@H]1O (stereo in doubt)
inactive: outcome [6] | Potency (7G8) | Potency (CP203) | Potency (CP215) | Potency (CP260) | Potency (CP335) | Potency (DFO2036) | Potency (GB4) | Potency (ICS) | Potency (P94_40) | Potency (PC26) | Potency (TAB109) | Potency (W2)

c1ccc2c(c1)CCCc1cc(NCCN3CCOCC3)nnc1-2
inactive: Potency [1] | Potency [4]

C[C@@H]1C[C@H](OC(=O)[C@@H](O)c2ccccc2)CC(C)(C)N1C
inactive: Potency [1]

C#C[C@]1(O)CC[C@@H]2[C@H]3CCc4cc(OC)ccc4[C@@H]3CC[C@@]21C
inactive: Potency [4]
active: Potency [1] 501 nM

CCOC(=O)O[C@]1(C(=O)COC(=O)CC)CC[C@@H]2[C@@H]3CCC4=CC(=O)C=C[C@@]4(C)[C@H]3[C@H](O)C[C@]21C
inactive: Potency [1] | Potency [4] | Potency [7] | Potency (7G8) | Potency (CP203) | Potency (CP215) | Potency (CP260) | Potency (CP335) | Potency (GB4) | Potency (ICS) | Potency (P94_40) | Potency (PC26) | Potency (TAB109)

CC(=C(CCOP(=O)(O)O)SC(=O)c1ccccc1)N(C=O)Cc1cnc(C)nc1N
inactive: Potency [5] | outcome [6] | Potency (CP203) | Potency (CP215) | Potency (CP260) | Potency (CP335) | Potency (DFO2036) | Potency (GB4) | Potency (ICS) | Potency (P94_40) | Potency (PC26) | Potency (TAB109) | Potency (W2)

CCCCC[C@H](O)/C=C\[C@H]1[C@H](C/C=C\CCCC(=O)O)[C@@H](O)C[C@H]1O (tested in a mixture with another compound)
inactive: outcome [6] | Potency [7] | Potency (7G8) | Potency (CP203) | Potency (CP215) | Potency (CP260) | Potency (CP335) | Potency (DFO2036) | Potency (GB4) | Potency (ICS) | Potency (P94_40) | Potency (PC26) | Potency (TAB109) | Potency (W2)

CN[C@H]1[C@H](O)[C@@H](O[C@@H]2[C@H](O)[C@@H](O[C@H]3OC(CN)=CC[C@H]3N)[C@@H](N)C[C@H]2N)OC[C@@]1(C)O
inactive: outcome [6] | Potency [7] | Potency (7G8) | Potency (CP203) | Potency (CP215) | Potency (CP260) | Potency (CP335) | Potency (DFO2036) | Potency (GB4) | Potency (ICS) | Potency (P94_40) | Potency (PC26) | Potency (TAB109) | Potency (W2)

CN[C@H]1[C@@H](O)[C@@H](NC)[C@@H]2O[C@@]3(O)C(=O)C[C@@H](C)O[C@H]3O[C@H]2[C@H]1O
inactive: outcome [6] | Potency (7G8) | Potency (CP215) | Potency (CP260) | Potency (CP335) | Potency (DFO2036) | Potency (GB4) | Potency (ICS) | Potency (P94_40) | Potency (PC26) | Potency (TAB109) | Potency (W2)

Cn1nnnc1SCC1=C(C(=O)O)N2C(=O)[C@@H](NC(=O)[C@@H](O)c3ccccc3)[C@@H]2SC1
inactive: outcome [6] | Potency [7] | Potency (CP203) | Potency (CP215) | Potency (CP260) | Potency (CP335) | Potency (DFO2036) | Potency (GB4) | Potency (ICS) | Potency (P94_40) | Potency (PC26) | Potency (TAB109) | Potency (W2)

CO[C@H]1[C@H](O[C@H]2O[C@@H](C)[C@@H](O[C@@H]3C[C@](C)(O)[C@H](O)[C@H](C)O3)[C@@H](N(C)C)[C@@H]2O)[C@@H](CC=O)C[C@@H](C)[C@@H](O[C@H]2CC[C@H](N(C)C)[C@H](C)O2)/C=C\C=C/C[C@@H](C)OC(=O)C[C@H]1O
inactive: outcome [6] | Potency (DFO2036) | Potency (PC26)
active: Potency (TAB109) 1580 nM | Potency (W2) 3220 nM
